# Bioassay records: PubChem, several laboratories
# CSC inhib: blocks cancer stem cells | cancer stem cell-like cells viability, luminescence | inhibition, % at 7.5 µM | hit rate 1.1% among 300,000 | AID 2717; in the data active = inhibition above about 75%; tested in HMLE shEcad cells
# Gli-Sufu antag: antagonists of Gli-Sufu signaling; Sufu-KO-LIGHT fibroblasts, Gli luciferase reporter luminescence; hit rate 0.74% among 340,000; inhibition, % at 5 µM;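 active = inhibition above about 55%, limit read from the data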;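 note: 0% = DMSO-treated cells and 100% = wells with medium but no cells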
# Beta cell apopt: beta cell apoptosis inhibition; protection from apoptosis, % (concentration not given with the values); INS-1E cytokine-induced death, ATP luminescence, 48 h; percent of positive-control rescue, neutral wells zero; hit rate 0.8% among 300,000;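 active = Every replicate reaches about 75%, or at least half do and their mean reaches it too, limit read from the data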;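 note: 0% = cytokine-treated negative control wells and 100% = positive control rescue; higher means more ATP so stronger rescue from cytokine killing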
# Mdm2 MdmX PPI: disrupts the human Mdm2-MdmX interaction | AID 485346 | hit rate 3% among 330,000 | inhibition, % at 8 µM | O15151+Q00987 | SaOS-2 split-luciferase Mdm2/MdmX complementation, luminescence;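 active = inhibition of at least 50% at 8 µM in the primary screen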
# Target sequence (O15151 whole entry, looked up): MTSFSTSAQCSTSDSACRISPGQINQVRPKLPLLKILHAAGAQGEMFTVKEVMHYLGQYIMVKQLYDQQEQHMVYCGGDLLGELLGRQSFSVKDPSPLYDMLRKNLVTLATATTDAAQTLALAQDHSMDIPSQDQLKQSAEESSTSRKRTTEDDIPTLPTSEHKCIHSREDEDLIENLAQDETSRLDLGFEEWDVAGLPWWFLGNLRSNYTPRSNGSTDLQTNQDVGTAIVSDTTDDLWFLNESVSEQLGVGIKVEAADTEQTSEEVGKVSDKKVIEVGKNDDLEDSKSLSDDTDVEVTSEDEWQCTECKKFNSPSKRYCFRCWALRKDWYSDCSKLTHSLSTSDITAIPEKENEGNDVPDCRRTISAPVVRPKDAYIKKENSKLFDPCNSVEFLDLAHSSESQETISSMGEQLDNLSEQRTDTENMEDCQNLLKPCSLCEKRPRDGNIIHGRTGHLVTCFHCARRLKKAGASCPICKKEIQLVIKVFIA
# Target sequence (Q00987 whole entry, looked up): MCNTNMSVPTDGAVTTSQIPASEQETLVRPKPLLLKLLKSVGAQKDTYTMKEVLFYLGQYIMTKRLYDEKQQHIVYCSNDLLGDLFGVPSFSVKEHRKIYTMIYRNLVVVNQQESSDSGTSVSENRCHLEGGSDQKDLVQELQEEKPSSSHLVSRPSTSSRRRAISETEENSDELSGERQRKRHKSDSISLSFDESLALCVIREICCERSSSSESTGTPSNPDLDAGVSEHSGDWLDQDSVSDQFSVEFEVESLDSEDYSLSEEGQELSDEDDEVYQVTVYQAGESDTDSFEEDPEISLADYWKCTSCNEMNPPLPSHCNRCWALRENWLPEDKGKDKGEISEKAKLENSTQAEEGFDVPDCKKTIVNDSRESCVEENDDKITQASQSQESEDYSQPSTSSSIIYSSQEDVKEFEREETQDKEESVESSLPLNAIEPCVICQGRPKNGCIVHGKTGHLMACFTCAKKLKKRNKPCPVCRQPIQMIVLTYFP
# Jurkat NFkB inh: inhibitors of the PMA/ionomycin-induced NF-kB reporter in Jurkat cells. PMA/ionomycin-induced NF-kB luciferase reporter, luminescence. inhibition, % at 4 µM. hit rate 0.53% among 330,000; in the data active = inhibition above about 50%
# 697 NFkB inh: lowers PMA/ionomycin-induced NF-kB signal in 697 B cells. 697 B-cell NF-kB luciferase reporter, 16 h. inhibition, % at 4 µM. hit rate 0.33% among 330,000. AID 435022; in the data active = inhibition above about 35%
# Gli antag conf: confirmation of Gli-SUFU pathway antagonists; shares compounds with Gli-Sufu antag; Sufu-KO-LIGHT cells, Gli luciferase reporter, luminescence; inhibition, % at 5 µM; hit rate 40% among 2,500;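 active = mean inhibition at 5 µM reaching about 45%, limit read from the data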;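 note: plate controls were DMSO-treated cells for no effect and wells lacking cells for full effect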
# SufuKO cytotox: cytotoxic in Gli-SUFU antagonist counter-screen. cytotoxicity, % at 5 µM. hit rate 32% among 2,500. shares compounds with Gli-Sufu antag. Sufu-KO-LIGHT cells cytotoxicity, ATP luminescence;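 active = mean cytotoxicity at 5 µM above about 25%, limit read from the data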;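 note: cells exposed to compound overnight for roughly 16 to 18 hours; plate controls were DMSO wells with cells for no effect and medium without cells for full effect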
# Wnt3a cs: Wnt3a reporter inhibition counter-screen | inhibition, % at 6.25 µM | hit rate 20% among 2,500 | Wnt-LIGHT cells, Wnt3a-driven luciferase reporter, luminescence | shares compounds with Gli-Sufu antag;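 active = mean inhibition above about 25%, limit read from the data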
# The depositor's hits bear a star; nt = no result shown. Most compounds without a hit are left out; they make up all but 4.5% or so of the library.
SMILES,CSC inhib,Gli-Sufu antag,Beta cell apopt,Mdm2 MdmX PPI,Jurkat NFkB inh,697 NFkB inh,Gli antag conf,SufuKO cytotox,Wnt3a cs
OCC1OC(n2ccc3c(NO)ncnc32)C(O)C1O (stereo not given),nt,75*,nt,nt,nt,nt,60*,54*,69*
CN(CCc1ccccn1)C(=O)CC1C(=O)NCCN1Cc1ccc(-c2ccccc2)cc1 (stereo not given),-16,60*,-7,5,-4,7,9,1,-25
O=C(c1ccccc1SCc1ccccc1)N1CCOCC1,15,61*,1,9,-5,18,17,-2,9
CC(=O)/C(N=Nc1ccc(C(=O)O)cc1[N+](=O)[O-])=C(\C)O,-5,80*,2,6,6,5,8,5,-14
COc1ccc(-c2[nH]c(-c3ccc(C(=O)O)cc3)nc2-c2ccccc2)cc1,-3,1,-12,36,6,7,nt,nt,nt
CNC(=O)COc1coc(CN2CCN(C(=O)c3ccco3)CC2)cc1=O,-5,-8,nt,-8,13,19,nt,nt,nt
O=C(Nc1ccc(S(=O)(=O)Nc2cnc3ccccc3n2)cc1)c1ccc(Cl)c([N+](=O)[O-])c1,-2,-1,-2,4,4,17,nt,nt,nt
Nc1nnc(CCS(=O)(=O)c2cc(Cl)ccc2Cl)s1,9,6,-6,5,0,20,nt,nt,nt
c1ccc(-c2cn(-c3ccccc3)c3[n+]2CCS3)cc1,0,65*,53,19,18,-26,64*,26*,13
COc1ccccc1CNC(=O)c1cc(-c2ccccc2)n(Cc2cc(C)no2)n1,-4,-3,0,15,21,19,nt,nt,nt
CCc1cccc2c(C(=O)COC(=O)c3nn(C)c(=O)c4ccccc34)c[nH]c12,-5,99*,6,16,-7,-12,30,6,-86
CCC(C)(C)n1nnnc1C(c1cc2cc(OC)ccc2[nH]c1=O)N1CCc2ccccc21 (stereo not given),-7,17,0,7,8,11,nt,nt,nt
COc1ccccc1CN(Cc1nc2ccccc2c(=O)[nH]1)S(=O)(=O)c1ccc(C)cc1,nt,53,nt,9,-7,-2,40,7,-2
CCCN(CCC)CCNC(=O)c1cc2c(=O)n(C)c3ccccc3c2n1C,4,63*,2,28,-26,-3,38,8,-71
CCNc1nc(SCCOc2ccc(C)cc2)nc(N(C)C)n1,53,-5,-6,38,0,10,nt,nt,nt
O=C(Nc1ccc(Oc2ccccc2)nc1)C1CCN(Cc2ccccc2)CC1,2,65*,-1,23,7,6,17,3,-13
CC(=O)/C=C1\N(C)c2ccc(C)cc2C1(C)C,-7,61*,99*,39,15,4,61*,29*,30*
O=C(Cc1c(F)cccc1Cl)OCC(=O)N1CCN(c2ccccc2)CC1,-3,6,3,-21,5,2,nt,nt,nt
COc1ccc(-c2nc(CS(=O)(=O)CC(=O)NCCCN3CCN(C)CC3)c(C)o2)cc1,0,53,-5,-19,-14,-61,11,10,-2
COc1ccc(CNC(=O)CN2CCC(NC(=O)c3cccc(OC)c3)CC2)cc1,nt,-1,nt,nt,nt,nt,nt,nt,nt
Cc1cccc(C)c1NC1=C(Cl)C(=O)OC1OC(C)C (stereo not given),23,52,1,18,-2,-7,19,-6,11
Nn1c(SCC(=O)Nc2ccc(N3CCOCC3)cc2)nnc1-c1cccc(F)c1,-1,nt,-5,-27,-21,-29,nt,nt,nt
O=C1N/C(=N\N=C\c2ccc3ncccc3c2)SC1Cc1ccc(SC(F)F)cc1 (stereo not given),-5,-39,8,13,-16,-39,nt,nt,nt
Cc1nn(-c2ccc(NC(=O)c3ccncc3)cc2)c(C)c1Cl,nt,56*,nt,27,46,-3,45*,16,24
O=C(NC1CCCc2c1cnn2-c1ccc(F)cc1F)c1ccccn1 (stereo not given),15,4,-4,-20,14,-16,nt,nt,nt
SMILES,CSC inhib,Gli-Sufu antag,Beta cell apopt,Mdm2 MdmX PPI,Jurkat NFkB inh,697 NFkB inh,Gli antag conf,SufuKO cytotox,Wnt3a cs
CC(C)CCOC(=O)C[N+](C)(C)CCOC1CC2CCC1(C)C2(C)C (stereo not given),0,77*,32,23,-1,2,73*,23,23
O=C(C(=Cc1ccccc1)CN1CCCCC1)c1ccccc1,nt,60*,nt,nt,nt,nt,77*,13,69*
Cc1cccn2c(=O)c(C=Nc3ccc(Cl)cc3)c(NCCO)nc12,1,5,1,-10,-3,21,nt,nt,nt
COc1cc(/C=C2/NC(=O)N(c3cccc(Cl)c3)C2=O)ccc1O,55,75*,-6,23,30,14,80*,23,46*
COC(=O)c1c(-n2cnnn2)sc(C)c1C,-18,50,-2,23,9,14,20,2,-41
O=C(Nc1cccc(Cl)c1)c1ccc(F)c(S(=O)(=O)NCc2ccc3c(c2)OCO3)c1,35,89*,45,4,5,0,12,-1,-11
Cc1ccc(CN(C)C(=O)C2CCC(=O)N(CCc3ccccc3)C2)o1 (stereo not given),nt,14,nt,-28,-5,-29,nt,nt,nt
O=C(Cc1ccc(Cl)cc1)N1CCN(c2ccccc2)CC1,-3,53,-2,-47,0,-31,23,13,-40
CC(NCC(O)COc1ccc(Br)cc1)c1ccccc1 (stereo not given),-15,58*,1,5,1,7,14,2,-37
CCOc1ccc(S(=O)(=O)Nc2cccc(C(=O)N(C)Cc3cccc(OC)c3OC)c2)cc1,3,3,2,-6,13,8,nt,nt,nt
c1coc(CNc2nc3ccccc3s2)c1,2,-92,-7,-36,-114,-117,nt,nt,nt
CSC(=S)N/N=C(\C)c1ccccc1,9,72*,20,30,9,-11,34,18,-5
CCOC(=O)N1CCN(C(=O)c2cc(COc3ccc4ncccc4c3)on2)CC1,-6,67*,55,13,26,-1,51*,23,23
CC(C)(C)c1ccc(-n2ncc3c2CCCC3NC(=O)c2ccncc2)cc1 (stereo not given),-7,51,23,38,32,-19,28,20,-68
